Assay results published in ChEMBL document CHEMBL3433997, “St. Jude Leishmania screening dataset” (2016).

Molecular target: Solute carrier family 2, facilitated glucose transporter member 1 (Homo sapiens) (UniProt P11166)
Assay: ST_JUDE_LEISH: Cytotoxicity at 2uM final concentration against transgenic Leishmania Mexicana promastigotes LmGLUT1 that are glucose transport deficient and complemented with the human glucose transporter GLUT1. Activity is measured by DNA content using SYBR green in vitro
Assay type: functional

Solute carrier family 2, facilitated glucose transporter member 1 (Homo sapiens), sequence (P11166 whole entry): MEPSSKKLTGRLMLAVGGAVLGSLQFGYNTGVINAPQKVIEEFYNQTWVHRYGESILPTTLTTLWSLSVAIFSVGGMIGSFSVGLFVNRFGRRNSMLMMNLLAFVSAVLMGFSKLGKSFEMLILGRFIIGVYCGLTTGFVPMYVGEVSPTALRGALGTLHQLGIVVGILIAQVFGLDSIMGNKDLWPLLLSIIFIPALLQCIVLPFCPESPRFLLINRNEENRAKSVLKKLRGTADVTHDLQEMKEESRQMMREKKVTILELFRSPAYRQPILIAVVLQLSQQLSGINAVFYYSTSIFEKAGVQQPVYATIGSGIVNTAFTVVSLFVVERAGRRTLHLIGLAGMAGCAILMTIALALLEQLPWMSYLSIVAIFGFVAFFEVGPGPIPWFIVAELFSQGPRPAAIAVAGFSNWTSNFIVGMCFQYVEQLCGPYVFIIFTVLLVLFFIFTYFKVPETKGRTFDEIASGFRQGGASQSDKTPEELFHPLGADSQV

| SMILES | inhibition [%] |
| --- | --- |
| Cc1noc(-c2ccc3c(c2)CCN(CCC2CCC(NC(=O)/C=C/c4ccc(F)cc4)CC2)CC3)n1 (stereo not given) | 0.93 |
| CCc1cn2c3c(cc(C(=O)N[C@@H](Cc4ccccc4)[C@H](O)CNC4CCCCC4)cc13)N(CC)S(=O)(=O)CC2 | -0.63 |
| CC1CCCCC1N(C)C1CCN(CCCNC(=O)C=Cc2ccc(Cl)cc2Cl)CC1 (stereo not given) | -1.12 |
| CO/C(=C\C=C\c1cc2cc(Cl)c(Cl)cc2[nH]1)C(=O)NC1CCN(CCCc2ccccc2)CC1 | 0.89 |
| Cc1ccc(C(=O)Nc2cccc(-c3ccc(N4CCN(C)CC4)nn3)c2)cc1[N+](=O)[O-] | 1.32 |
| O=C(Nc1nccs1)c1cn(-c2ccccc2)nc1-c1ccc(Cl)s1 | 3.1 |
| Cc1cc(NCCC(=O)Nc2ccccc2)nc(NCc2ccccc2C)n1 | 11 |
| Clc1ccc(OCc2ccccc2)c(-c2nc(-c3nc4ccc(Cl)cc4[nH]3)cs2)c1 | 3.08 |
| COc1ccc2[nH]cc(C3CCN(CCC4CCN(C(=O)/C=C/c5ccc(Cl)c(Cl)c5)CC4)CC3)c2c1 | 2.88 |
| CC1(C)NC(N)=NC(=N)N1OCCSc1ccc(Cl)c(Cl)c1 | 5.92 |
| CS(=O)(=O)Nc1ccc2c(C3CCN(CCC4CCN(C(=O)/C=C/c5ccc(Cl)c(Cl)c5)CC4)CC3)c[nH]c2c1 | 4.12 |
| O=C(Nc1ccc(C(F)(F)F)cc1)Nc1cccc([N+](=O)[O-])c1 | 2.81 |
| Cc1cccn2c(=O)c3cc(C(=O)NC(C)c4ccccc4)c(=N)n(CCN4CCOCC4)c3nc12 (stereo not given) | 3.65 |
| CC(C)c1ccc(NC(=O)c2ccc(C(=O)NC3CCN(Cc4ccsc4)C3)cc2)cc1 (stereo not given) | 2.74 |
| CS(=O)(=O)c1ccc(-c2nc(NCC3CCCCC3)cc(C(F)(F)F)n2)cc1 | -0.02 |
| CN(C)CCn1c(N)c(-c2nc3ccccc3s2)c2nc(C#N)c(C#N)nc21 | 2.02 |
| CCOc1cc[nH]c(=O)n1 | -0.65 |
| COc1ccc2[nH]cc(C3CCN(CCCCNC(=O)c4ccc(NC(=O)c5ccc(Cl)cc5)cc4)CC3)c2c1 | 4.59 |
| O=C(NCc1cccs1)[C@H](Cc1ccccc1)Nc1ccnc(NCC2CCCCC2)n1 | 11.9 |
| CCCOc1cc2c(cc1OCCC)C(C=Cc1ccc(Cl)cc1Cl)=NC(C)C2 (stereo not given) | 94.6 |
| CC(C)=C(C(=O)OCc1ccccc1)N1C(=O)[C@@H](NC(c2ccccc2)(c2ccccc2)c2ccccc2)[C@H]1[S+]([O-])CC(=O)OC(C)(C)C (stereo not given in full) | 0.68 |
| O=C(Nc1cccc(CN2CCCN(Cc3cccc(Cl)c3)CC2)c1)c1ccc(-c2ccccc2)cc1 | 4.82 |
| CCNc1cc(C(=O)N[C@@H](Cc2ccccc2)[C@H](O)CNC(C)C)cc(N2CC(c3ccccc3)CCS2(=O)=O)c1 (stereo not given in full) | 2.23 |
| CN(C)CCCOc1ccc(-c2csc(NC(=N)NCc3ccccc3)n2)cc1 | 1.32 |
| Cn1nc(-c2ccc(NC(=O)Nc3cc(C(F)(F)F)cc(C(F)(F)F)c3)c(F)c2)c2cnc(NCCN3CCOCC3)nc21 | 2.68 |
